Here are results for seven compounds from PubChem BioAssay.

Values joined by “and” are separate entries in the source; they are usually repeats but may differ in a detail not shown here. Identical values can stand only once. Active and inactive are the calls of the source. Unless noted, no stated cut-off is given here; in the data, active means inhibition above about 80%; inactive means the rest.

Assay [1] can be described thus: sensitizers of A549 cells to miR-34 induction, primary screen, imaging, A549 dox-inducible miR-34, nuclei and caspase counts (AID 1347080;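 active means compounds whose cell count with miR-34 switched on is under 0.7 times the count with it off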). As to conditions: A549 miR-34 inducible, Hoechst nuclei count, 48 h.
A short description of assay [2]: survival rescue of mitochondrial mutant cells in low glucose, primary screen, MELAS cybrids, Rieske KO mouse fibroblasts, CellTiter-Glo (AID 1508586;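 active means mean z-score across replicates of 1.96 or higher in either the MELAS or the Rieske mutant cell line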;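 further: z relative to plate mean and SD of compound and empty wells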). (In general: ATP-based viability assays read luminescence as a measure of living cells.)
Assay [3] addresses NAD(+) hydrolase SARM1 (Homo sapiens) (UniProt Q6SZW1). Description: SARM1 TIR NADase inhibitors, cell lysate, NAD-Glo luminescence (AID 1508614;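 active means compound whose remaining NAD level is above about 45 nM, limit read from the data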). The settings on record: SAM-TIR HEK293T lysate NADase, at 1 µM, stronger effect = higher value.
The target in assay [4] is Mitogen-activated protein kinase 7 (Homo sapiens) (UniProt Q13164). Description: ERK5 transactivation activators in reporter cells, primary screen, cell-based, HTS (AID 1508626;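 active means luciferase signal above three times the same-plate solvent-only control wells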;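 further: luciferase driven by Gal4-ERK5 fusion binding five Gal4 sites before minimal TATA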). The settings on record: HeLa Gal4-ERK5 transactivation, 18 h, at 5 µM, stronger effect = higher value.
Assay [5] can be described thus: viability rescue of complex I mutant cybrids, primary screen, cell-based, galactose medium, ATP luminescence (AID 1645843;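 active means z-score of at least 1.8 in each of two replicates, scored against plate mean and spread of sample wells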;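 further: positive z means more ATP and so rescue of galactose-driven cybrid death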). As to conditions: complex I mutant cybrid cells, 72 h, stronger effect = higher value.
A short description of assay [6]: LFS_MB_P medulloblastoma growth inhibition, cell-based, chromothripsis tumors, cisplatin or BGB combos (AID 1671449).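 Further: cells exposed for 96 hours; 0% = vehicle DMSO and 100% = killing by high DMSO.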 As to conditions: LFS_MB_P medulloblastoma cells.
Assay [7] can be described thus: HDN33 neuroblastoma growth inhibition, cell-based, chromothripsis tumors, cisplatin or BGB combos (AID 1671450).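 Further: cells exposed to compound for four days; 0% = vehicle DMSO and 100% = cell killing by high DMSO.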 As to conditions: HDN33 neuroblastoma cells, stronger effect = higher value.
Assay [8] can be described thus: ICB984 medulloblastoma cell growth inhibition, synergistic combos for chromothripsis tumors, cisplatin or BGB combos (AID 1671451; call rule not given here;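 further: cells exposed for 96 hours before readout; 0% = vehicle DMSO and 100% = killing by high DMSO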). As to conditions: ICB984 medulloblastoma cells, drug combinations, stronger effect = higher value.
The nature of assay [9]: LFS_MB_1R medulloblastoma cell growth inhibition, synergistic combos for chromothripsis tumors, cisplatin or BGB combos (AID 1671452).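 Further: cells exposed for 96 hours before readout.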 The settings on record: LFS_MB_1R medulloblastoma cells, stronger effect = higher value.
A short description of assay [10]: HTB85 osteosarcoma cell growth inhibition, synergistic combos for chromothripsis tumors, BGB or cisplatin IC20 combos (AID 1671453).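 Further: cells exposed for 96 hours before readout; 0% = vehicle DMSO and 100% = high DMSO killing control.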 As to conditions: HTB85 osteosarcoma cells, drug combinations, stronger effect = higher value.
The nature of assay [11]: CRL2098 osteosarcoma cell growth inhibition, synergistic combos for chromothripsis tumors, BGB or cisplatin IC20 combos (AID 1671454).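 Further: cells exposed for 96 h before readout; 0% = vehicle DMSO and 100% = killing by high DMSO.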 As to conditions: CRL2098 osteosarcoma cells, drug combinations, stronger effect = higher value.
A short description of assay [12]: HD-MB03 medulloblastoma cell growth inhibition, synergistic combos for chromothripsis tumors, BGB or cisplatin IC20 combos (AID 1671455; in the data active means inhibition above about 83%;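 further: 0% = vehicle DMSO and 100% = high DMSO as cytotoxic control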). As to conditions: HD-MB03 medulloblastoma cells, stronger effect = higher value.
Where [13] appears, read: stronger effect = lower value, cell number ratio, induced over uninduced.
Where [14] appears, read: measured here: relative caspase fold change +Dox/-Dox.
The mark [15] stands for this setting: measured here: total cells with miR-34 induction, stronger effect = lower value.
[16] abbreviates: measured here: total cells without miR-34 induction.
The mark [17] stands for this setting: MELAS cybrid survival, CellTiter-Glo 48 h, stronger effect = higher value.
The mark [18] stands for this setting: Rieske KO mouse fibroblast survival, CellTiter-Glo 72 h.
[19] abbreviates: measured here: combination with BGB IC40, at 0.05 µM.

Chain of NAD(+) hydrolase SARM1 (Homo sapiens) (Q6SZW1 whole entry, looked up, the tested form may be a part): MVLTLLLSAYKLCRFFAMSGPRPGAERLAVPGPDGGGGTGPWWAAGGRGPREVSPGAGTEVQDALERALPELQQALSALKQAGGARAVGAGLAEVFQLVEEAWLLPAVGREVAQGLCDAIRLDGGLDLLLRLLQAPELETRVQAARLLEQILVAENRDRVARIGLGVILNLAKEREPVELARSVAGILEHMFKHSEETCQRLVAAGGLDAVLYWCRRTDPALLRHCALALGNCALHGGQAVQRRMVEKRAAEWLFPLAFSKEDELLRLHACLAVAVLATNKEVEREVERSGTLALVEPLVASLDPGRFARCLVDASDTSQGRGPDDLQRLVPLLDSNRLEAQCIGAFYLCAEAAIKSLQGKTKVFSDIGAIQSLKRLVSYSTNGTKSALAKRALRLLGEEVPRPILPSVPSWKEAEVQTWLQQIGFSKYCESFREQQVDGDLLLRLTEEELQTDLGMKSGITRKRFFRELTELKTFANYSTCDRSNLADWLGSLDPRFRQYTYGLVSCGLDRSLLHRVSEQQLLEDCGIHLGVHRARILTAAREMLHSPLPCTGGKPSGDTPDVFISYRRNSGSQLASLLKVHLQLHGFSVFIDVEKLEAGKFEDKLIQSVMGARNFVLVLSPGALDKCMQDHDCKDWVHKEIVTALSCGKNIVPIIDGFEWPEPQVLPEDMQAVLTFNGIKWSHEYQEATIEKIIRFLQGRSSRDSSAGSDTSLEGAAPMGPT
Chain of Mitogen-activated protein kinase 7 (Homo sapiens) (Q13164 whole entry, looked up, the tested form may be a part): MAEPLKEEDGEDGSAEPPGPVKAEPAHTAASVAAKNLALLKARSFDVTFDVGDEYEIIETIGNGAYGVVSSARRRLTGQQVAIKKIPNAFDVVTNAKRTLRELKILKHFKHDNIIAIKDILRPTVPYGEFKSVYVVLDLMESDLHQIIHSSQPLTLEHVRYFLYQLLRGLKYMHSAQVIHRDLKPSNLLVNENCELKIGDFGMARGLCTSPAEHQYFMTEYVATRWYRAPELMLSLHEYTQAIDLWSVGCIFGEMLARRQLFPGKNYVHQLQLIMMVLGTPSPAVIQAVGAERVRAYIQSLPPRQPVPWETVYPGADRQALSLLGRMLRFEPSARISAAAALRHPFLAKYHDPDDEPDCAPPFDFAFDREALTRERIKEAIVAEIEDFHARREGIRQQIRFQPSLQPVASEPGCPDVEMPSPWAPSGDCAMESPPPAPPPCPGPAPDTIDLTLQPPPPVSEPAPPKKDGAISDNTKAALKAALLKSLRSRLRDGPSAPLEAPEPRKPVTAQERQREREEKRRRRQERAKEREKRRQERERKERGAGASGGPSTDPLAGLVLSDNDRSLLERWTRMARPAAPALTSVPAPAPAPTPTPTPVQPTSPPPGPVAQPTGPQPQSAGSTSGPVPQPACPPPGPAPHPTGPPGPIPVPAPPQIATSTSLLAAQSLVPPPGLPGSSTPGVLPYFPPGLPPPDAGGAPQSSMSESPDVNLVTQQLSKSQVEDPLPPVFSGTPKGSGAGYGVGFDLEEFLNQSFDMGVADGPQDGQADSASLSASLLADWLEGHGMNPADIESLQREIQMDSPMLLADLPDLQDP

For orientation: inhibition means the drop in the measured response relative to a control, in per cent. As to `CN(C)/N=N/c1nc[nH]c1C(N)=O`, the fold change is 0.938 (inactive) and 0.895 (inactive) in assay [1] (setting [13]); 1.29 and 2.08 in assay [1] (setting [14]). The cell count was 11400 and 9140 in [1] (setting [15]); 12200 and 10200 in [1] (setting [16]). Moreover, the z-score in assay [2] (setting [17]) is 0.302 (inactive); in assay [2] (setting [18]), 0.971; in assay [5], -1.27 (inactive). Also, the remaining NAD in [3] was 10 nM (inactive). For the same compound, in assay [4], the luciferase signal was 28 AU (inactive). Besides, the inhibition was -23.9% (inactive) and -10.4% (inactive) in [6] (at 0.5 µM, stronger effect = higher value); 22.6% and -26.8% in assay [6] (measured here: combination with BGB IC20, at 0.005 µM); -4.64% and -12.1% in [6] (measured here: combination with BGB IC40, at 0.005 µM); 6.08% and -27.5% in [6] (setting [19]); -35.1% and -31.1% in assay [6] (measured here: combination with cisplatin, at 0.5 µM, stronger effect = higher value); -14.4% and -39% in assay [6] (measured here: combination with cisplatin, at 5 µM, stronger effect = higher value). For the same compound, the inhibition in [7] (BGB combo, at 5 µM) was 18.6% and -37%; in assay [7] (at 0.5 µM), 0.39% (inactive) and -45.8% (inactive); in [7] (cisplatin combo, at 5 µM) it was 25.6% and -37.1%; in assay [7] (measured here: with BGB IC20 combination, at 0.5 µM), -1.18% and -51%; in [7] (measured here: with cisplatin IC20 combination, at 0.5 µM) it was -5.95% and -47.5%; in [7] (single agent, at 5 µM), 47.2% and 2.95%. The inhibition in [8] (BGB IC20 combo, at 0.005 µM) is 0.732% and 6.78%; in assay [8] (BGB IC40 combo, at 0.005 µM), -12.9% and -11.7%; in assay [8] (BGB IC40 combo, at 0.05 µM), 12.2% and -40.2%; in assay [8] (at 0.5 µM), -9.82% (inactive) and -15.2% (inactive); in assay [8] (cisplatin combo, at 0.05 µM), 9.76% and -45.2%; in assay [8] (cisplatin combo, at 0.5 µM) it was -14.5% and -8.2%. The inhibition in assay [8] (cisplatin combo, at 5 µM) was -16% and -22.9%; in assay [8] (measured here: 5 uM single agent, at 5 µM), -26.7% and -20.4%; in assay [9] (at 0.5 µM), -6.85% (inactive) and -29.4% (inactive); in assay [9] (setting [19]) it was -7.35% and -52.3%; in [9] (measured here: combination with cisplatin, at 0.5 µM), 9.4% and -47.7%; in [9] (measured here: combination with cisplatin, at 5 µM), 3.18% and -94.1%. The inhibition in [10] (at 0.5 µM) was -1.95% (inactive) and -35.1% (inactive); in assay [10] (measured here: with BGB IC20, at 0.5 µM) it was 3.62% and -33.2%; in assay [10] (measured here: with BGB IC20, at 5 µM), -31.2% and -31.5%; in assay [10] (measured here: with cisplatin IC20, at 0.5 µM), -17.3% and -45.8%; in assay [10] (measured here: with cisplatin IC20, at 5 µM) it was -16% and -61.7%; in assay [10] (single agent, at 5 µM), -8.44% and -20.4%. For the same compound, the inhibition in [11] (at 0.5 µM) was -3.56% (inactive) and -92.1% (inactive); in assay [11] (measured here: combination with BGB at IC20, at 0.5 µM) it was -50.1% and -47.1%; in [11] (measured here: combination with cisplatin at IC20, at 0.5 µM), 34.4% and -173%; in assay [12] (at 0.5 µM) it was 0.8% (inactive) and -6.95% (inactive); in assay [12] (measured here: combo with BGB at IC20, at 0.5 µM) it was 4.98% and -8.86%; in assay [12] (measured here: combo with cisplatin at IC20, at 0.5 µM), -6.17% and -0.723%.
As for `CC(=O)Nc1ccc(OCC(O)CNC(C)C)cc1` (configuration not stated), the fold change is 0.852 (inactive) and 0.959 (inactive) in assay [1] (setting [13]); 1.35 and 1.11 in assay [1] (setting [14]). The cell count was 8450 and 10300 in assay [1] (setting [15]); 9920 and 10700 in assay [1] (setting [16]). The z-score in assay [2] (setting [17]) is 0.00127 (inactive) and -0.285 (inactive); in assay [2] (setting [18]), -0.287 and 0.516; in assay [5], 0.68 (inactive). In addition, the luciferase signal in [4] was 24 AU (inactive).
As for `CC1(C)S[C@@H]2[C@H](NC(=O)C(C(=O)O)c3ccccc3)C(=O)N2[C@H]1C(=O)O` (some centres not stated), the fold change in assay [1] (setting [13]) is 0.874 (inactive); in assay [1] (setting [14]) it was 0.602. Besides, the figures for the cell count in assay [1] (setting [15]) and in [1] (setting [16]) were 11000 and 12600, respectively. Further, the remaining NAD in assay [3] is 10 nM (inactive). For the same compound, in assay [4], the luciferase signal is 84 AU (inactive).
Take `CCCCCC(C)N` (configuration not stated): the results for the fold change in assay [1] (setting [13]) and in [1] (setting [14]) were 0.893 (inactive) and 1.93, respectively. Besides, the cell count in assay [1] (setting [15]) was determined as 11000; in assay [1] (setting [16]), 12400. In addition, in [3], the remaining NAD is 10 nM (inactive).
Regarding `C=CCc1ccc(O)c(OC)c1`, the fold change in assay [1] (setting [13]) is 0.949 (inactive); in [1] (setting [14]) it was 0.583. The values for the cell count in [1] (setting [15]) and in [1] (setting [16]) were 11000 and 11600, respectively. The remaining NAD in assay [3] was 10 nM (inactive). For the same compound, the luciferase signal in [4] was 12 AU (inactive).
As to `Cc1cc(C(C)(C)C)c(O)c(C(C)(C)C)c1`, the figures for the fold change in [1] (setting [13]) and in assay [1] (setting [14]) were 0.871 (inactive) and 0.986, respectively. Also, the cell count was found to be 10700 in [1] (setting [15]) and 12300 in [1] (setting [16]). For the same compound, in assay [3], the remaining NAD is 10 nM (inactive). The luciferase signal in [4] was 20 AU (inactive).
As to `COc1ccc(CN(CCN(C)C)c2ncccn2)cc1`, the fold change is 0.86 (inactive) in assay [1] (setting [13]) and 3.03 in [1] (setting [14]). Also, the cell count in assay [1] (setting [15]) stood at 11900; in assay [1] (setting [16]), 13800. In addition, the remaining NAD in [3] is 10 nM (inactive). For the same compound, the luciferase signal in assay [4] was 60 AU (inactive).
